# Assay results from the supplement of paper PMC8728848.
# This is one part of a sample in which the strongest signals are shown more often than they occur.
# B1: Endo180d1-D4 (Homo sapiens), Q9UBG0 (protein)
# chain: MGPGRPAPAPWPRHLLRCVLLLGCLHLGRPGAPGDAALPEPNVFLIFSHGLQGCLEAQGGQVRVTPACNTSLPAQRWKWVSRNRLFNLGTMQCLGTGWPGTNTTASLGMYECDREALNLRWHCRTLGDQLSLLLGARTSNISKPGTLERGDQTRSGQWRIYGSEEDLCALPYHEVYTIQGNSHGKPCTIPFKYDNQWFHGCTSTGREDGHLWCATTQDYGKDERWGFCPIKSNDCETFWDKDQLTDSCYQFNFQSTLSWREAWASCEQQGADLLSITEIHEQTYINGLLTGYSSTLWIGLNDLDTSGGWQWSDNSPLKYLNWESDQPDNPSEENCGVIRTESSGGWQNRDCSIALPYVCKKKPNATAEPTPPDRWANVKVECEPSWQPFQGHCYRLQAEKRSWQESKKACLRGGGDLVSIHSMAELEFITKQIKQEVEELWIGLNDLKLQMNFEWSDGSLVSFTHWHPFEPNNFRDSLEDCVTIWGPEGRWNDSPCNQSLPSICKKAGQLSQGAAEEDHGCRKGWTWHSPSCYWLGEDQVTYSEARRLCTDHGSQLVTITNRFEQAFVSSLIYNWEGEYFWTALQDLNSTGSFFWLSGDEVMYTHWNRDQPGYSRGGCVALATGSAMGLWEVKNCTSFRARYICRQSLGTPVTPELPGPDPTPSLTGSCPQGWASDTKLRYCYKVFSSERLQDKKSWVQAQGACQELGAQLLSLASYEEEHFVANMLNKIFGESEPEIHEQHWFWIGLNRRDPRGGQSWRWSDGVGFSYHNFDRSRHDDDDIRGCAVLDLASLQWVAMQCDTQLDWICKIPRGTDVREPDDSPQGRREWLRFQEAEYKFFEHHSTWAQAQRICTWFQAELTSVHSQAELDFLSHNLQKFSRAQEQHWWIGLHTSESDGRFRWTDGSIINFISWAPGKPRPVGKDKKCVYMTASREDWGDQRCLTALPYICKRSNVTKETQPPDLPTTALGGCPSDWIQFLNKCFQVQGQEPQSRVKWSEAQFSCEQQEAQLVTITNPLEQAFITASLPNVTFDLWIGLHASQRDFQWVEQEPLMYANWAPGEPSGPSPAPSGNKPTSCAVVLHSPSAHFTGRWDDRSCTEETHGFICQKGTDPSLSPSPAALPPAPGTELSYLNGTFRLLQKPLRWHDALLLCESHNASLAYVPDPYTQAFLTQAARGLRTPLWIGLAGEEGSRRYSWVSEEPLNYVGWQDGEPQQPGGCTYVDVDGAWRTTSCDTKLQGAVCGVSSGPPPPRRISYHGSCPQGLADSAWIPFREHCYSFHMELLLGHKEARQRCQRAGGAVLSILDEMENVFVWEHLQSYEGQSRGAWLGMNFNPKGGTLVWQDNTAVNYSNWGPPGLGPSMLSHNSCYWIQSNSGLWRPGACTNITMGVVCKLPRAEQSSFSPSALPENPAALVVVLMAVLLLLALLTAALILYRRRQSIERGAFEGARYSRSSSSPTEATEKNILVSDMEMNEQQE
# Columns and labels:
# Test in all cases: glycan array binding signal (z-score within array); higher = stronger binding
# Details in all cases: glycan notation: IUPAC condensed, linker removed
# [1] = target: Neu5Ac(a2-3)Gal(b1-3)[Neu5Ac(a2-6)]GalNAc
# Method in brief: (§1)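 Columns mapping to the same glycan were averaged after glycan names were converted to IUPAC-condensed notation. The data come from 3228 arrays in the Consortium for Functional Glycomics database, limited to those with an available protein sequence. Binding is reported as a within-array Z-score averaged across arrays of one protein sequence and across linkers.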
# [2] = target: Neu5Ac(a2-3)Gal(b1-4)GlcNAc(b1-2)Man(a1-3)[Neu5Ac(a2-3)Gal(b1-4)GlcNAc(b1-2)Man(a1-6)]Man(b1-4)GlcNAc(b1-4)GlcNAc
# Method in brief: as §1
# [3] = target: Neu5Ac(a2-3)Gal(b1-4)GlcNAc(b1-3)Gal
# Method in brief: as §1
# [4] = target: Neu5Ac(a2-3)Gal(b1-4)[Fuc(a1-3)]GlcNAc
# Method in brief: as §1
# [5] = target: Neu5Ac(a2-3)Gal(b1-4)[Fuc(a1-3)]GlcNAc(b1-3)Gal(b1-4)[Fuc(a1-3)]GlcNAc(b1-3)Gal(b1-4)[Fuc(a1-3)]GlcNAc
# Method in brief: as §1
# [6] = target: Neu5Ac(a2-6)Gal(b1-4)GlcNAc(b1-2)Man(a1-3)[GlcNAc(b1-2)Man(a1-6)]Man(b1-4)GlcNAc(b1-4)GlcNAc
# Method in brief: as §1
# [7] = target: Neu5Ac(a2-6)Gal(b1-4)GlcNAc(b1-2)Man(a1-3)[Neu5Ac(a2-3)Gal(b1-4)GlcNAc(b1-2)Man(a1-6)]Man(b1-4)GlcNAc(b1-4)GlcNAc
# Method in brief: as §1
# [8] = target: Neu5Ac(a2-6)Gal(b1-4)GlcNAc(b1-2)Man(a1-6)[GlcNAc(b1-2)Man(a1-3)]Man(b1-4)GlcNAc(b1-4)GlcNAc
# Method in brief: as §1
# [9] = target: Neu5Ac(a2-6)Gal(b1-4)GlcNAc(b1-2)[Neu5Ac(a2-6)Gal(b1-4)GlcNAc(b1-4)]Man(a1-3)[GlcNAc(b1-4)][Neu5Ac(a2-6)Gal(b1-4)GlcNAc(b1-2)[Neu5Ac(a2-6)Gal(b1-4)GlcNAc(b1-6)]Man(a1-6)]Man(b1-4)GlcNAc(b1-4)GlcNAc
# Method in brief: as §1
# [10] = target: Neu5Ac(a2-6)Gal(b1-4)GlcNAc(b1-2)[Neu5Ac(a2-6)Gal(b1-4)GlcNAc(b1-6)]Man(a1-6)[Neu5Ac(a2-6)Gal(b1-4)GlcNAc(b1-2)Man(a1-3)][GlcNAc(b1-4)]Man(b1-4)GlcNAc(b1-4)GlcNAc
# Method in brief: as §1
# [11] = target: Neu5Ac(a2-6)Gal(b1-4)GlcNAc(b1-3)Gal(b1-4)[Fuc(a1-3)]GlcNAc(b1-3)Gal(b1-4)[Fuc(a1-3)]GlcNAc
# Method in brief: as §1
# [12] = target: Neu5Ac(a2-6)Gal(b1-4)GlcNAc(b1-6)GalNAc
# Method in brief: as §1
# [13] = target: Neu5Ac(a2-6)Gal(b1-4)GlcNAc(b1-6)[Gal(b1-3)GlcNAc(b1-3)]Gal(b1-4)Glc
# Method in brief: as §1
# [14] = target: Neu5Gc(a2-8)Neu5Ac(a2-3)Gal(b1-4)GlcNAc
# Method in brief: as §1
binder,measurement,setting,value
B1,glycan array binding signal (z-score),[1],-0.517
same,glycan array binding signal (z-score),[2],-0.688
same,glycan array binding signal (z-score),[3],0.249
same,glycan array binding signal (z-score),[4],-0.083
same,glycan array binding signal (z-score),[5],-0.132
same,glycan array binding signal (z-score),[6],3.38
same,glycan array binding signal (z-score),[7],0.363
same,glycan array binding signal (z-score),[8],-0.485
same,glycan array binding signal (z-score),[9],-0.277
same,glycan array binding signal (z-score),[10],2.92
same,glycan array binding signal (z-score),[11],2.78
same,glycan array binding signal (z-score),[12],0.474
same,glycan array binding signal (z-score),[13],-0.046
same,glycan array binding signal (z-score),[14],-0.032
